About 83,000 compounds went through this panel and 20% of them were active in at least one assay; those are over-represented in the sample as a whole.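 Treatment: one concentration, 48 hours, 96-well format. Scoring: percent growth, with anything below 10 considered active.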 Values without a mark were called inactive. Activity calls are given as the source filed them.

Among the test systems are NCI-H23 lung; NCI-H226 lung; NCI-H322M lung; HOP-62 NSCLC; NCI-H460 lung; 786-0 renal; DU-145 prostate; MDA-MB-231 breast; SF-268 CNS; SNB-19 CNS; UACC-62 melanoma; SK-MEL-28 melanoma; SN12C renal; UO-31 renal; OVCAR-5 ovarian; OVCAR-3 ovarian; NCI/ADR-RES ovarian; MDA-MB-435 melanoma; MCF7 breast; KM12 colon.
What all share (test): NCI-60 one-dose screen, 48 h (100 = growth as untreated, 0 = no growth, -100 = all killed)
What all share (conditions): 10 µM unless noted

Consider `O=C1NC(=O)C(Cc2ccccc2)(Cc2ccccc2)C(=O)N1`, for which the growth was 111% in the assay with NCI-H23 lung; 105% in the assay on NCI-H226 lung; 111% in the assay on NCI-H322M lung; 95.8% in the assay with HOP-62 NSCLC; 110% in the assay with NCI-H460 lung; 98.6% in the assay on 786-0 renal. Besides, the growth with DU-145 prostate was 115%; in the assay on MDA-MB-231 breast, 98.9%; in the assay with SF-268 CNS, 109%; in the assay with SNB-19 CNS, 102%; in the assay with UACC-62 melanoma it was 95.1%; in the assay on SK-MEL-28 melanoma it was 97.9%. Also, the growth in the assay on SN12C renal was 104%; with UO-31 renal, 78.7%; with OVCAR-5 ovarian, 110%; in the assay with OVCAR-3 ovarian, 119%; with NCI/ADR-RES ovarian, 113%; with MDA-MB-435 melanoma, 113%. For the same compound, the growth in the assay on MCF7 breast was 94.8%; in the assay on KM12 colon it was 105%.

On to `C[C@]12CC[C@H]3[C@@H](C[C@@H]4N=C(c5ccc(O)cc5)S[C@@]45C[C@H](O)CC[C@]35C)[C@@H]1CC[C@@H]2O`, for which the growth in the assay on NCI-H23 lung was 74.7%; with NCI-H226 lung, 110%; in the assay with NCI-H322M lung, 92.8%; in the assay on HOP-62 NSCLC, 46.7%; with NCI-H460 lung, 41.9%; in the assay with 786-0 renal, 8.35% (active). The growth is 63.8% with DU-145 prostate; 56.2% in the assay with MDA-MB-231 breast; 48.6% in the assay on SF-268 CNS; 71% with SNB-19 CNS; 28.7% in the assay with UACC-62 melanoma; 53.3% in the assay with SK-MEL-28 melanoma. Besides, the growth was 96.7% in the assay with SN12C renal; 9.33% (active) in the assay with UO-31 renal; 106% in the assay on OVCAR-5 ovarian; 38.6% in the assay with OVCAR-3 ovarian; 76.8% with NCI/ADR-RES ovarian; 92% in the assay on MDA-MB-435 melanoma. The growth was 42.6% with MCF7 breast and 60.8% with KM12 colon.

For `Cc1ccc(N)cc1[As]=[As]c1cc(N)ccc1C` (centres undefined), the growth is -56.4% (active) with NCI-H23 lung; -93.2% (active) with NCI-H226 lung; 50.3% in the assay on NCI-H322M lung; 14.9% with HOP-62 NSCLC; 60.4% in the assay with NCI-H460 lung; -89.3% (active) with 786-0 renal. For the same compound, the growth was -40.6% (active) with DU-145 prostate; -92.6% (active) with MDA-MB-231 breast; -83.6% (active) in the assay on SF-268 CNS; -47.5% (active) in the assay on SNB-19 CNS; -90.4% (active) with UACC-62 melanoma; -94.2% (active) with SK-MEL-28 melanoma. Further, the growth with SN12C renal was -86.5% (active); in the assay on UO-31 renal, -99.7% (active); in the assay on OVCAR-5 ovarian, -90.6% (active); in the assay with OVCAR-3 ovarian, -92.6% (active); with NCI/ADR-RES ovarian, 53.8%; in the assay with MDA-MB-435 melanoma, -89% (active). The growth with MCF7 breast was -74.9% (active); in the assay on KM12 colon, 65.7%.

Regarding `C[CH2][Sn]([CH2]C)([CH2]C)[NH]S(=O)(=O)c1ccc(C)cc1`, the growth is 96.4% in the assay with NCI-H23 lung; 116% with NCI-H226 lung; 111% with NCI-H322M lung; 121% in the assay on HOP-62 NSCLC; 107% with NCI-H460 lung; 109% in the assay on 786-0 renal. For the same compound, the growth with DU-145 prostate was 113%; in the assay on MDA-MB-231 breast, 107%; with SF-268 CNS, 108%; with SNB-19 CNS, 114%; with UACC-62 melanoma, 100%; in the assay with SK-MEL-28 melanoma, 111%. Also, the growth with SN12C renal is 106%; with UO-31 renal, 86.9%; with OVCAR-5 ovarian, 114%; in the assay with OVCAR-3 ovarian, 113%; in the assay with NCI/ADR-RES ovarian it was 104%; in the assay with MDA-MB-435 melanoma, 102%. In addition, the growth is 103% in the assay on MCF7 breast and 105% in the assay on KM12 colon.

With `CNc1ccc(C(=O)CC(O)CCC(C)C2OC(=O)CC(O)CC(=O)CC(O)CC(O)CC(O)CC(O)CC3(O)CC(O)C(C(=O)OC)C(CC(O[C@@H]4O[C@H](C)[C@@H](O)[C@H](N)[C@@H]4O)/C=C/C=C/C=C/C=C/C=C/C=C/C=C/C2C)O3)cc1` (some centres undefined), the growth was -54.5% (active) in the assay with NCI-H23 lung; -37.7% (active) in the assay with NCI-H226 lung; 1.05% (active) in the assay with NCI-H322M lung; -25.9% (active) in the assay with HOP-62 NSCLC; 3.55% (active) in the assay on NCI-H460 lung; -20.1% (active) in the assay with 786-0 renal. In addition, the growth is -75.3% (active) in the assay on DU-145 prostate; -0.509% (active) in the assay on MDA-MB-231 breast; -5.42% (active) in the assay on SF-268 CNS; 41.8% in the assay with SNB-19 CNS; 3.05% (active) in the assay with UACC-62 melanoma; -89.1% (active) with SK-MEL-28 melanoma. For the same compound, the growth in the assay on SN12C renal was -81.3% (active); in the assay on UO-31 renal, -58.6% (active); in the assay with OVCAR-5 ovarian, -9.42% (active); in the assay with OVCAR-3 ovarian it was -15% (active); in the assay with NCI/ADR-RES ovarian, -35.9% (active); in the assay with MDA-MB-435 melanoma, -1.58% (active). The growth with MCF7 breast was 8.58% (active); with KM12 colon it was 7.61% (active).

In the case of `[Br][Pb]([c]1ccccc1)([c]1ccccc1)[c]1ccccc1`, the growth with NCI-H23 lung was -88.8% (active); in the assay with NCI-H226 lung, -44.6% (active); in the assay with NCI-H322M lung it was -100% (active); in the assay with HOP-62 NSCLC it was -97.7% (active); in the assay on NCI-H460 lung, -100% (active); in the assay with 786-0 renal, -96.3% (active). The growth was -97.5% (active) in the assay on DU-145 prostate; -92.2% (active) in the assay with MDA-MB-231 breast; -95.1% (active) with SF-268 CNS; -93% (active) in the assay on SNB-19 CNS; -92.2% (active) with UACC-62 melanoma; -100% (active) with SK-MEL-28 melanoma. The growth was -83.7% (active) in the assay with SN12C renal; -99.8% (active) with UO-31 renal; -93.1% (active) with OVCAR-5 ovarian; -99% (active) in the assay with OVCAR-3 ovarian; -71.6% (active) with NCI/ADR-RES ovarian; -98.6% (active) with MDA-MB-435 melanoma. Further, the growth was -69.9% (active) in the assay with MCF7 breast and -99.4% (active) with KM12 colon.

For the compound `CC(N)Cc1ccc(O)cc1` (centres undefined), the growth with NCI-H23 lung was 108%; with NCI-H226 lung, 99.2%; with NCI-H322M lung it was 95.5%; in the assay with HOP-62 NSCLC, 111%; with NCI-H460 lung, 109%; in the assay on 786-0 renal, 98.6%. Also, the growth in the assay with DU-145 prostate is 112%; with MDA-MB-231 breast, 106%; in the assay on SF-268 CNS, 99.4%; in the assay with SNB-19 CNS, 114%; with UACC-62 melanoma, 105%; in the assay on SK-MEL-28 melanoma, 124%. Also, the growth is 105% in the assay on SN12C renal; 79.3% in the assay on UO-31 renal; 104% in the assay on OVCAR-5 ovarian; 108% with OVCAR-3 ovarian; 103% with NCI/ADR-RES ovarian; 106% in the assay with MDA-MB-435 melanoma. Further, the values for the growth in the assay on MCF7 breast and with KM12 colon were 100% and 107%, respectively.

With `CN=C(NN)NN`, the growth in the assay with NCI-H23 lung is 102%; with NCI-H226 lung it was 109%; in the assay on NCI-H322M lung, 114%; with HOP-62 NSCLC it was 135%; in the assay with NCI-H460 lung, 111%; in the assay on 786-0 renal, 103%. In addition, the growth in the assay with DU-145 prostate is 111%; with MDA-MB-231 breast, 120%; with SF-268 CNS it was 103%; with SNB-19 CNS, 121%; in the assay on UACC-62 melanoma, 116%; in the assay on SK-MEL-28 melanoma, 118%. For the same compound, the growth is 113% in the assay with SN12C renal; 90.8% in the assay on UO-31 renal; 111% in the assay on OVCAR-5 ovarian; 102% with OVCAR-3 ovarian; 99.8% with MDA-MB-435 melanoma; 99.3% with MCF7 breast. Further, in the assay on KM12 colon, the growth was 108%.

For the origin of these results see PubChem BioAssay (NCI).
